The supplement of paper PMC6555819

What was measured:
Assay in all cases: PBM binding z-score (relative to random genomic background probes); higher = stronger binding; sequences stand for … in GC…GCGATTGACAGCGTAGAATGAAGG
[1] = system: FXR:RXRa (NR concentration 270 nM, RXRa partner concentration 90 nM)
In short: (§1)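 Custom Agilent 4×180K protein-binding microarrays carried double-stranded probes, each with a 34-nt variable region. These regions held direct-repeat seeds, single-nucleotide variants, half-site ablations and random human genomic background sequences. Ligand-free nuclear receptor dimers were incubated on the arrays for 1 h, antibodies against each partner (one per run) detected binding, and scanned fluorescence was regression-normalized. Binding z-scores take the random background probes as reference.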

[2] = system: LXRa:RXRa (NR concentration 270 nM, RXRa partner concentration 90 nM)
In short: as §1

[3] = system: LXRa homodimer (NR concentration 270 nM)
In short: as §1

[4] = system: LXRb:RXRa (NR concentration 270 nM, RXRa partner concentration 90 nM)
In short: as §1

[5] = system: LXRb homodimer (NR concentration 270 nM)
In short: as §1

[6] = system: PPARa:RXRa (NR concentration 270 nM, RXRa partner concentration 90 nM)
In short: as §1

[7] = system: PPARg:RXRa (NR concentration 180 nM, RXRa partner concentration 90 nM)
In short: as §1

[8] = system: PPARg:RXRa 270nM:90nM, anti-RXR (NR concentration 270 nM, RXRa partner concentration 90 nM)
In short: as §1

[9] = system: PPARg:RXRa 30nM:10nM, anti-RXR (NR concentration 30 nM, RXRa partner concentration 10 nM)
In short: as §1

[10] = system: PPARg:RXRa 90nM:30nM, anti-RXR (NR concentration 90 nM, RXRa partner concentration 30 nM)
In short: as §1

Row | Sequence | PBM binding z-score [1] | PBM binding z-score [2] | PBM binding z-score [3] | PBM binding z-score [4] | PBM binding z-score [5] | PBM binding z-score [6] | PBM binding z-score [7] | PBM binding z-score [8] | PBM binding z-score [9] | PBM binding z-score [10]
1 | TAGCATAGGTCATGGGCCAGTATACCACGCGAAC | 6.75 | 5.37 | 0.897 | 4.03 | 0.148 | 5.98 | 5.56 | 5.31 | 2.04 | 4.24
2 | TCCAGTAGGTTAGGGGCATTCAGAATGGCGTCGA | 0.986 | 0.635 | -0.245 | 1.19 | -0.0601 | 1.72 | 1.87 | 3.55 | 2.86 | 3.05
3 | GCGACTGGGGCGAAGCAGGTTACCATAAGGTTGG | -0.35 | -0.539 | -0.81 | -0.315 | -1.13 | 0.234 | 0.378 | -0.549 | -0.972 | -0.732
4 | CCTATTAGTTGACCATAAGGGCCACCGAAGCTCG | 0.118 | 0.041 | 0.365 | 0.0156 | 0.659 | 0.169 | 0.368 | 0.219 | 0.231 | 0.304
5 | CTCGAAAGGTCGTGCTCAGGTGAGTATACCAAAC | 5.37 | 4.02 | 0.432 | 3.45 | 0.379 | 4.99 | 2.62 | 3.65 | 0.746 | 2.23
6 | ATCTCTAGGTAAGGCTCAGTTCAGTGAAGAACGC | 0.198 | 0.107 | 0.412 | 0.0703 | 0.35 | 0.125 | 0.0741 | 0.513 | 0.188 | 0.48
7 | TCGCGGAGGACACGAAGGTCAGAGCTTTCCAGAG | 0.923 | 0.953 | 0.0426 | 0.704 | -1.29 | 1.84 | 0.306 | 1.15 | 0.607 | 0.901
8 | CCTGCTAGGTCGTGGTCAGCTAATCTACAGTATG | 0.204 | 0.138 | -0.589 | 0.0814 | -0.563 | 0.699 | -0.0367 | 0.111 | -0.191 | 0.0176
9 | ATATGTAGGTTATCGGGTCATTAAGTTTGCGCAT | 3 | 2.85 | 1.77 | 2.95 | 1.02 | 5 | 7.09 | 6.08 | 3.81 | 5.71
10 | TCTTGTAGATCAACAGGAGATTAAGAAAGATCGA | -0.494 | -0.198 | -0.713 | -0.321 | -0.695 | 0.133 | 0.237 | 0.964 | 2.14 | 1.68
11 | AGAACGACGGCACGCTGAGTTGATAGCAGAGTAG | -0.194 | -0.427 | -0.906 | -0.149 | -1.06 | -0.667 | 0.557 | -0.503 | -0.345 | -0.753
12 | GGATCGAGGGCAAGTTGATAGCAGAGTTTGATGG | 0.982 | 0.317 | -0.184 | 0.122 | 0.0808 | 1.42 | 0.962 | 0.758 | 0.0505 | 0.387
13 | AGAATGAGGTTATACGTAGATCAGGGATGAAAGT | 2.37 | 1.9 | 0.0703 | 1.68 | -0.152 | 3.09 | 2.07 | 2.01 | 0.736 | 1.73
14 | ACTAGGAGGCCAAGGGTCACTCAAGATTAGTCCG | 2.82 | 3.11 | 0.119 | 2.83 | 0.0149 | 4.59 | 8.49 | 7.94 | 7.43 | 8.35
15 | GCCACTGGGGCATCAGCAGGTTACCATAACTTAA | -0.242 | -0.416 | -0.158 | 0.103 | -1.12 | 1.28 | 1.72 | 1.82 | 0.184 | 0.914
16 | CCTCGGAGGACTACAGGAGGTCAGAGCTGCCAGA | 0.709 | 3.27 | 2.29 | 1.62 | -0.728 | 1.8 | 0.238 | -0.104 | -0.885 | -0.225
17 | CGTCCAAGGTCCTAGGAGGTCAGTGAAGACAGAT | 1.97 | 1.66 | 0.256 | 1.71 | -0.518 | 2.44 | 0.157 | 0.654 | -0.57 | 0.21
18 | TGAATGAGGTTAAAGATCCGGGAACGTGGCGTCG | 2.36 | 1.91 | -0.227 | 1.13 | 0.309 | 3.14 | 2.27 | 3.37 | 1.55 | 2.9
19 | ACTAGCAGGTCAAGTTTGGGTCACTCAAACAAAG | 5.89 | 4.79 | 1.41 | 3.88 | 1.28 | 4.83 | 4.43 | 4.76 | 1.27 | 3.41
20 | CTGAGTAGGTTATGGGGCATTCAGGCAACGGTGA | 0.204 | 0.0795 | 0.0598 | 0.763 | -0.118 | 2.8 | 4.62 | 5.02 | 3.08 | 5.01
21 | TTACCCAGGTGAGCTGAGGTCGTTGATCCAACTC | 1.83 | 0.726 | -0.313 | 0.515 | -1.12 | 1.35 | 0.177 | 0.382 | -0.172 | 0.184
22 | CTCGAAAGGTCGTGCTCAGGTTAGTATACCAAAC | 5.58 | 4.22 | 0.511 | 3.78 | 0.719 | 5.12 | 2.57 | 3.75 | 0.966 | 2.37
23 | CCTCGGAGGACAGAAGGGCAGAGCTGTCCGCTTT | -0.424 | -0.658 | -0.967 | -0.952 | -1.04 | -1.11 | -0.572 | -0.994 | -1.32 | -1.13
24 | ATTTGTAGGTTAGCTGGGGTCATTCAGACTAGGC | 4.72 | 6 | 4.63 | 5.23 | 2.54 | 5.2 | 4.29 | 4.6 | 2.42 | 3.79
